# MCF10A rerep = A quantitative high throughput screen for small molecules that induce DNA re-replication in MCF 10a normal breast cells; actives 2.9% (n = 350,000); AID 624296, 2012; Potency, µM (doses to about 46.1 µM), without a hit: at the top dose activity, positive = re-replication, hits mostly activators; MCF 10A DNA re-replication, Hoechst nuclear intensity, 48 h; note: % of control where 0% means no effect; nearly all actives have a fitted effect of over 50% in size
# KB-V1 MDR tox = qHTS assay for MDR1-selective chemotherapeutics: Primary screen using the drug-selected MDR subline cells KB-V1 | Potency, µM (series often up to 46.1 µM), most hits filed as cytotoxic | actives 3.4% (n = 400,000) | KB-V1 MDR cells viability, CellTiter-Glo, 72 h; note: % is set by controls: 0 for no effect and ±100 for the full control effect; nearly all actives have a fitted effect of over 60% in size
#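 Readout: CellTiter-Glo luminescence, 10 min after addition. Cells: KB-V1 MDR subline, 72 h at 37 degrees C with compound. Analysis: corrected, normalized data fitted to concentration-effect curves.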
# KB-3-1 tox = qHTS assay for MDR1-selective chemotherapeutics: Primary screen using the parental adenocarcinoma cell KB-3-1; KB-3-1 viability, CellTiter-Glo ATP luminescence, 72 h; Potency, µM (top dose mostly 46.1 µM), actives largely listed as cytotoxic; actives 1.4% (n = 400,000); AID 1347075, 2019; note: % is set by controls: 0 for no effect and ±100 for the full control effect; nearly all actives have a fitted effect of over 60% in size
#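 KB-3-1 cells, DMEM (no phenol red) + 10% FBS; compound by pin transfer, 72 h, 37 °C. Readout: CellTiter-Glo luminescence after 10 min. Data normalized, curve-fitted.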
# SW480 rereplic = A quantitative high throughput screen for small molecules that induce DNA re-replication in SW480 colon adenocarcinoma cells | SW480 DNA re-replication, Hoechst DNA content imaging, 48 h | actives 1.8% (n = 340,000) | Potency, µM (doses to about 46.1 µM), inactives show at the top dose re-replication activation, usual class: activators; note: % of control where 0% means no effect; nearly all actives have a fitted effect of over 55% in size
#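 SW480 cells exposed to compounds for 48 hr at 37 C, 5% CO2, then Hoechst-stained 40 min. Nuclear DNA content imaged by fluorescence scanning (405 nm excitation, 500-530 nm emission); re-replication scored as increased high-intensity nuclei.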
# HT1080-NT tox = qHTS for induction of synthetic lethality in tumor cells producing 2HG: qHTS for the HT-1080-NT fibrosarcoma cell line. HT-1080-NT fibrosarcoma viability, CellTiter-Glo ATP luminescence, 48 h. Potency, µM (highest dose often 46.1 µM), for inactives: top-dose activity, negative = less viability, most hits filed as cytotoxic. actives 1.6% (n = 360,000);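 note: NT is the 2HG producing partner of a matched IDH1 knockdown line; 0% = DMSO-treated cells and -100% = media-only wells without cells; nearly all actives have a fitted effect of over 55% in size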
#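 HT-1080-NT; 750 cells/well; 5% FBS RPMI; 48 h compound, 37 degrees C; CellTiter-Glo luminescence; curve fitting and curve-class assignment.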
# HT1080 IDH1KD tx = qHTS for induction of synthetic lethality in tumor cells producing 2HG: qHTS for the HT-1080-IDH1KD cell line; actives 2% (n = 360,000); HT-1080 IDH1 knockdown viability, ATP luminescence, 48 h; AID 686971, 2013; Potency, µM (highest dose often 46.1 µM), for inactives: at the top dose activity, negative = toxicity, hits mostly cytotoxic;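 note: 0% = DMSO wells and -100% = cell-free medium wells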
#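 CellTiter-Glo luminescence after 48 h compound exposure at 37 degrees C of IDH1-knockdown HT-1080 cells in 5% FBS RPMI. %Activity scaled between DMSO wells and cell-free media wells, with curves fitted and assigned curve classes.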
# Active calls of the source: *; i = inactive; u = inconclusive; x = no result shown; [ ] = remark or other dose. An excerpt weighted towards active compounds, which were near 8% of everything screened. Calls come from the whole dose curve; as a rule, active = well fitted curve in the direction sought with a large enough effect; inconclusive = small, poorly fitted or top-dose-only effect, or another doubt; inactive = no such curve, though single readings can be large; an effect the other way counts as inactive or inconclusive. Potency is the fitted concentration of half-maximal effect.
SMILES,MCF10A rerep,KB-V1 MDR tox,KB-3-1 tox,SW480 rereplic,HT1080-NT tox,HT1080 IDH1KD tx
COc1ccc(NC(=O)C2(C)CCN2Cc2ccc(OC)c3ccccc23)cc1OC (stereo unspecified),x,i,i,x,u,23µM*
C/C(=N\N=C(N)N)c1ccc(Cl)c(Cl)c1,u,u,i,u,23µM*,18µM*
COCCn1c(=NC(=O)c2ccc(S(=O)(=O)N3CCCc4ccccc43)cc2)sc2cc(S(C)(=O)=O)ccc21,u,1.8µM*,i,u,5%,13%
O=C(c1cc(COc2ccc(F)cc2F)on1)N1CC[C@@H]2CCCC[C@H]2C1,5%,i,i,0%,1%,-2%
CCn1nc(C)cc1-c1nnc(Sc2ncc([N+](=O)[O-])s2)n1C,12%,i,u,28%,10µM*,21µM*
COc1ccc(CNC(=O)COC(=O)c2c[nH]c(=O)[nH]c2=O)cc1OC,1%,u,i,0%,11%,12%
Clc1ccccc1-c1nc2ccccc2c2nc3ccccc3n12,10%,4.1µM*,u,-8%,6%,0%
CC(C)[C@@H](C(=O)NC1CCN(Cc2ccccc2)CC1)N1C(=O)N2CCc3c([nH]c4ccccc34)[C@@]2(C)C1=O,u,u,i,24%,-14%,-23%
O=C(Nc1ccccc1F)C1CCN(S(=O)(=O)c2cccnc2)CC1,2%,u,i,-8%,19%,8%
COc1cc2c(c(OC)c1OC)-c1ccc(OC)c(=O)cc1[C@@H](N(C)CC#CCO)CC2,u,u,0.052µM*,u,0.0073µM*,0.16µM*
N#CCSc1nc2ccccc2c2nc3ccccc3n12,9.2µM*,u,i,-1%,-3%,2%
Cc1cccc(-c2nc(Nc3cccc(O)c3)c3ccccc3n2)c1,21µM*,i,i,8%,-8%,0%
COc1cccc(-c2cn3nc4c(nc3n2)CCCC4)c1,u,u,18µM*,u,u,16µM*
CC1(C)CC(=O)C(=Cc2cn(-c3ccccc3)nc2-c2ccccc2)C(=O)C1,47%,u,i,-4%,2%,15%
COc1cccc(NC(=O)c2cc3ccccc3o/c2=N\O)c1,29%,i,i,u,-25%,-25%
COc1cc(C2C3=C(COC3=O)Oc3cc4c(cc32)OCO4)ccc1OC(C)=O (stereo unspecified),u,2.1µM*,0.82µM*,3.7µM*,u,5.8µM*
O=C(NCc1ccccc1)C1CCN(c2nc(-c3ccccc3)nc3c2CCC3)CC1,u,u,i,13%,-6%,-4%
c1ccc(Nc2nc(N3CCCCC3)nc(N3CCCCC3)n2)cc1,-11%,i,i,-3%,u,u
Cc1cccc(N(Cc2ccccc2)C(=O)CCl)c1,u,u,i,21%,1.5µM*,1.3µM*
COc1cc2nc(SCC(=O)c3ccc(Br)cc3)n3nc(C)nc3c2cc1OC,1%,u,i,3%,19%,14%
COc1ccc(-c2oc3ccc(-c4ccc(OC)nc4)cc3c2-c2ccc(OC)cc2)cc1,6.5µM*,i,i,u,6%,3%
CCC(c1nnnn1-c1ccc2c(c1)OCCO2)N1CCN(C/C=C/c2ccccc2)CC1 (stereo unspecified),x,8.2µM*,i,x,-21%,-23%
O=c1[nH]c2ccc(Cl)cc2c(-c2ccccc2)c1SC(=S)N1CCOCC1,u,i,i,1%,16µM*,u
O=C1OCCN1C(=O)[C@H]1[C@H](c2ccc(F)cc2)C(c2ccc(F)cc2)=NN1c1ccc(Br)cc1,u,u,i,u,-18%,-25%
Nc1c(Cl)ncnc1N1CCN(c2ncnc(Cl)c2N)CC1,0%,i,i,0.23µM*,-3%,-2%
SMILES,MCF10A rerep,KB-V1 MDR tox,KB-3-1 tox,SW480 rereplic,HT1080-NT tox,HT1080 IDH1KD tx
CCC(C)N1C(=O)c2ccccc2C1C(=O)NC1CCCCCC1 (stereo unspecified),3%,18µM*,i,-4%,-3%,9%
Cc1ccc(S(=O)(=O)N2C[C@H]3[C@H]4C(=O)N(C5CCCCC5)C(=O)[C@H]4CC(=O)[C@H]3[C@@H]2c2ccccc2F)cc1,x,i,i,x,-8%,0%
CCN(Cc1ccccc1)C(c1cc2ccc(C)cc2[nH]c1=O)c1nnnn1CCOC (stereo unspecified),0%,15µM*,i,1%,-3%,7%
CCOc1ccc(-n2c(=O)c3c4c(sc3n(CC(=O)NC(C)CC)c2=O)CCCCC4)cc1 (stereo unspecified),x,i,i,x,x,x
Nc1c(C(=O)Nc2ccc(Br)cc2)sc2nc(-c3ccco3)ccc12,5.2µM*,5.2µM*,i,u,-25%,-23%
CC1(C(=O)Nc2ccccc2)Cc2c(-c3cccc(C(N)=O)c3)ccnc2O1 (stereo unspecified),x,i,i,x,1%,7%
Cc1ccc(-c2noc(C3CCN(C(=O)Nc4ccc(C#N)cc4)CC3)n2)o1,1%,2.6µM*,u,3%,-16%,u
CCOc1ccccc1NC(=O)c1oc2ccccc2c1NC(=O)C1CC1,u,x,x,3%,7%,8%
COc1cccc2c(C)cc(N3CCCCCC3)nc12,10%,i,i,-7%,1%,-6%
Cc1nc(NC(=O)/C=C/c2ccccc2)sc1C(=O)NCCO,0%,i,i,-3%,0%,4%
CSc1ccc(C(=O)C2CCCN(C(=O)c3nn(C)c(=O)c4ccccc34)C2)cc1 (stereo unspecified),u,i,u,-7%,u,u
COc1ccc(-c2sc3ccc(N4CCOCC4)cc3c2C#Cc2ccsc2)cc1,u,i,i,6%,-22%,-21%

# Screening results: PubChem BioAssay, National Center for Advancing Translational Sciences (NCATS)
